Records with an inconclusive call do not appear. Values without a mark were called inactive. Active and inactive are the calls of the source. The call rests on the fitted dose curve; in most records, active means well fitted inhibition curve with a large enough effect in the repeat runs; inconclusive means weak or mixed curves; inactive means no such curve, though single readings can be large or run the other way.
These compounds were tested against Cytochrome P450 2C19 (Homo sapiens) (UniProt P33261) (assay: Cytochrome P450 Family 2 Subfamily C Member 19 (CYP2C19) small molecule antagonists: luciferase reporter qHTS assay (AID 1671197; further: nearly all actives have a fitted effect of over 65% in size)). Settings: P450-Glo CYP2C19 enzyme, luciferin luminescence, 1 h; series mostly up to 115 µM; activity change, negative = inhibition: at the top concentration.
Sequence of Cytochrome P450 2C19 (Homo sapiens) (P33261 whole entry, looked up): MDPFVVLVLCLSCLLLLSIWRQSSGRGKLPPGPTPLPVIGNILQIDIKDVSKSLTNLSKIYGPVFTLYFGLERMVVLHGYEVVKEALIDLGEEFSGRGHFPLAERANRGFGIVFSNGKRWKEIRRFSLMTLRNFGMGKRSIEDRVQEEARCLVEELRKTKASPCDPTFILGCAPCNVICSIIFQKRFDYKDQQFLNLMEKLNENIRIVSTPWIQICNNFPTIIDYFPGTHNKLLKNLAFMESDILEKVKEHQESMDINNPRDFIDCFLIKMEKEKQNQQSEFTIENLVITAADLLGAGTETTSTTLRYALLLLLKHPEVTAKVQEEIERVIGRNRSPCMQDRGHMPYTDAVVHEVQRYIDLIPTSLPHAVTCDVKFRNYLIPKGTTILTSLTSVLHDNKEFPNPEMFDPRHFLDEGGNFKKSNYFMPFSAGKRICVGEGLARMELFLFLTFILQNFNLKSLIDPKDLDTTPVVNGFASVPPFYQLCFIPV
How it was run: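 Enzyme-substrate mix with proluciferin substrate (P450-Glo CYP2C19 system) preincubated with compounds 10 min at room temperature; NADPH regeneration solution added, 37C for 1 h; detection reagent stops reaction, luminescence read after 20 min. Ketoconazole positive control.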
On the % scale 0 is the no-effect control and ±100 the full control effect; potency means the concentration at half of the fitted maximal effect.

| Structure (SMILES) | activity change, negative = inhibition | Potency |
| --- | --- | --- |
| O=C(NC(O)C(Cl)(Cl)Cl)NC(O)C(Cl)(Cl)Cl (stereo not given) | 7.21% [at 52.9 µM] | – |
| C[C@]12C=CC(=O)C=C1CC[C@@H]1[C@@H]2CC[C@@]2(C)[C@H]1CC[C@]2(C)O | 16.4% [at 52.9 µM] | – |
| CCN(CCO)CCn1c(Cc2ccccc2)nc2c1c(=O)n(C)c(=O)n2C | 6.39% [at 52.9 µM] | – |
| CCc1cc(OC)c(C[C@H](C)N)cc1OC | 17% | – |
| CCCCCCCC(=O)Cl | – | 40.3 µM (active) |
| c1cncc([C@@H]2CCCCN2)c1 | – | 39.9 µM (active) |
| CC(C)(C)NC[C@H](O)c1ccc(O)cc1Cl | -2.82% [at 52.9 µM] | – |
| CCN(CCO)CCO | -24.3% | – |
| NNCc1ccccc1 | – | 36.2 µM (active) |
| C[C@H](N)C(=O)c1ccccc1 | – | 47.3 µM (active) |
| CC1N=C(N)OC1c1ccccc1 (stereo not given) | 2.03% | – |
| CC(=O)CN(CC(C)=O)N=O | 1.13% | – |
| ClC1=C(Cl)C2(Cl)C(CBr)CC1(Cl)C2(Cl)Cl (stereo not given) | – | inactive |
| C=C1CC[C@@]2(O)[C@H]3Cc4ccc(O)c5c4[C@@]2(CCN3CC2CC2)[C@H]1O5 | -14.7% [at 52.9 µM] | – |
| C(COCC1CO1)OCC1CO1 (stereo not given) | -10.5% | – |
| COP(=O)(O)OC | – | 18.5 µM (active) |
| C[C@H](CN1CCOCC1)C(C(=O)N1CCCC1)(c1ccccc1)c1ccccc1 | – | 96.9 µM (active) |
| O=C(O)C(F)(F)C(F)(F)C(F)(F)C(F)(F)C(F)(F)C(F)(F)F | -7.73% | – |
| CCOC(=O)Nc1cccc(OC(=O)Nc2ccccc2)c1 | – | 20 µM (active) |
| BrCC1CO1 (stereo not given) | 2.14% | – |
| NNC(N)=O | -20.9% | – |
| [P]#[In] | 22.7% | – |
| O=C(O)CBr | -1.88% | – |
| CCCC[N+](=O)[O-] | -22.8% | – |
| OCC(Cl)CCl (stereo not given) | – | 70.1 µM (active) |
